From PubChem BioAssay AID540276 (National Center for Advancing Translational Sciences (NCATS), 2011) come the findings set out here.

“And” between values parts separate entries of the source, which are not always exact repeats. Equal values may be shown once. About 5,400 (1.8%) of roughly 300,000 compounds were called active. About 28% were inconclusive and are not listed. Calls follow the shape of the full dose curve; tested in HEK293 cells. The list comes from a sample in which actives are over-represented; it also holds similar structures and randomly drawn compounds. Entries that show only a call come without a potency.
Potency is read from the fitted curve at half-maximal effect.

The nature of this assay: qHTS for inhibitors of binding or entry into cells for Marburg Virus. As to conditions: Marburg virus pseudotyped entry inhibition, cell reporter; series mostly up to 37.8 µM. A general note: In qHTS, concentration-response curves come from the screen itself.
`O=C(COC(=O)c1ccccc1)Nc1ccc(Cl)cc1C(=O)c1ccccc1`: the Potency result was “inactive”.

For `Cc1ccc(/C=C2\CCn3c2nc2cc(C(=O)O)ccc2c3=O)c(C)c1`, the Potency entry is “inactive”.

Take `CC(=O)OC1CCC2C3CCC4=C(CC(F)C(=O)C4)C3CCC12C` (centres undefined): the Potency result was “inactive”.

For `COc1cccc(CNCCc2c[nH]c3ccccc23)c1OCc1ccccc1F`, the Potency is 7.3 µM (active).

Turning to `CNCC[C@H](Oc1ccc(C(F)(F)F)cc1)c1ccccc1`, the Potency was 10.3 µM (active) and 7.08 µM (active).

On to `CC(C)(C)NCc1cc(Br)ccc1OC1CCCC1`, for which the Potency is 23.1 µM (active).

As to `Cc1ccc(S(=O)(=O)N2CCN=C2SCc2c(F)cccc2Cl)cc1`, the Potency result is “inactive”.

Regarding `CN1CCN(C(=O)c2cnn(-c3ccccc3)c2NC(=O)c2ccc([N+](=O)[O-])cc2)CC1`, the Potency entry is “inactive”.

As to `COc1ccc(S(=O)(=O)N2CCC(C(=O)NCc3ccco3)CC2)cc1C`, the Potency entry was “inactive”.

Turning to `O=C(NN=Cc1ccccc1O)NN=Cc1ccccc1O`, the Potency was 3.98 µM (active).

Consider `CCCC(C(=O)OCCN(CC)CC)(c1ccccc1)c1ccccc1`, for which the Potency is 10 µM (active).

Turning to `O=C1CC2(CCCC2)C(=O)N1CN1CCN(S(=O)(=O)c2ccc(F)cc2F)CC1`, the Potency result was “inactive”.

As for `O=C(CCNS(=O)(=O)c1ccccc1)Nc1ccc(Cl)cc1C(=O)c1ccccc1`, the Potency was 8.91 µM (active).

For the molecule `Cc1cccc(N=C2NN=C(c3c[nH]c4ccccc34)CS2)c1`, the Potency entry was “inactive”.

In the case of `COc1ccc(COC(=O)c2ccc(Cl)c(S(=O)(=O)N3CCOCC3)c2)cc1F`, the Potency result is “inactive”.

As for `CCc1ccccc1NC(=O)NCCN1CCCCC1`, the Potency result was “inactive”.

`O=C(c1cccc(F)c1)N1CCN(c2ccc([N+](=O)[O-])c(N3CCCCC3)c2)CC1`: the Potency entry is “inactive”.

With `COc1ccc(NS(=O)(=O)c2ccc(Oc3c(C#N)cccc3C#N)cc2)cc1`, the Potency is 2.82 µM (active).

On to `CCOC(=O)C1CCN(C(=O)CN2C(=O)c3cccnc3Oc3ccc(C)cc32)CC1`, for which the Potency result is “inactive”.

Consider `Nc1cc(=O)n(Cc2ccccc2)c(=O)n1Cc1ccccc1`, for which the Potency result was “inactive”.

Consider `CC1CCCCC1NC(=O)COc1ccc(C#N)cc1` (centres undefined), for which the Potency result is “inactive”.

Turning to `CCNc1nc(NCC)nc(N/N=C/c2ccc(O)c(OC)c2)n1`, the Potency entry was “inactive”.

Take `CCOC(=O)C1=C(CN2CCCCCC2)NC(=O)NC1c1cccc([N+](=O)[O-])c1` (centres undefined): the Potency entry was “inactive”.

Take `CC(=O)OCC(=O)C1(O)CCC2C3CC(C)C4=CC(=O)CCC4(C)C3C(O)CC21C` (centres undefined): the Potency result was “inactive”.

As to `CCOc1cc(/C=N/NC(=O)OC)ccc1OCCSc1ccc(Cl)cc1`, the Potency entry was “inactive”.

Take `COc1ccc(C(=O)COC(=O)c2c(C)noc2C)cc1Cl`: the Potency result was “inactive”.

Regarding `CC(C)Cn1c(=O)c2ccccc2n2c(CCC(=O)NCc3ccccn3)nnc12`, the Potency entry is “inactive”.

`O=C1NC(Nc2nc3ccccc3s2)(C(F)(F)F)C(=O)N1C1CCCCC1` (centres undefined): the Potency was 6.51 µM (active).

For `CCCCCC(=O)Nc1ccc(C(=O)N/N=C/c2ccc([N+](=O)[O-])cc2)cc1`, the Potency entry was “inactive”.

As to `COCc1ccc(C(=O)NC2CC(C)(C)Cc3c2cnn3-c2ccc(C)cc2)o1` (centres undefined), the Potency entry was “inactive”.

With `Cc1ccc(NC(=O)CCCNC(=O)c2ccc(Cl)cc2)cc1S(=O)(=O)N1CCCCC1`, the Potency result was “inactive”.

Take `CCc1ccc(N(C(=O)c2csnn2)C(C(=O)NC2CCCCC2)c2cccnc2)cc1` (centres undefined): the Potency entry was “inactive”.

Regarding `COc1ccc(C(=O)NC2CCCc3c2cnn3-c2cccc(C)c2C)c(OC)n1` (centres undefined), the Potency is 0.708 µM (active).

For the molecule `O=C(Cc1ccc(NC(=O)C2CCCN(C(=O)CCc3ccccc3)C2)cc1)Nc1ccc(C(=O)N2CCOCC2)cc1` (centres undefined), the Potency entry was “inactive”.

Consider `S=C(c1ccccc1)N1CCCC1`, for which the Potency result was “inactive”.

In the case of `N#C/C(=C1\CCCN1)c1nc(-c2ccccc2)cs1`, the Potency entry was “inactive”.

For the molecule `COc1ccc(S(=O)(=O)N2CCCCC2)cc1Br`, the Potency entry is “inactive”.

In the case of `COc1ccc(C(=O)Nc2ccccc2C(=O)N/N=C/c2ccccc2OC)cc1`, the Potency entry was “inactive”.

For `O=C(Nc1ccc(S(=O)(=O)NCC2CCCO2)cc1)c1ccc(F)cc1` (centres undefined), the Potency result was “inactive”.

Regarding `O=C(Nc1ccccc1)C1CCN(C(=O)c2ccc(Br)cc2)CC1`, the Potency entry is “inactive”.

Consider `COc1ccc(-n2ncc3c2CC(C)(C)CC3NC(=O)CCc2c(C)nn(C)c2C)cc1` (centres undefined), for which the Potency result was “inactive”.

As for `Cc1ccc(C)c(NC(=O)C2Cc3ccccc3CN2C(=O)OCc2ccccc2)c1` (centres undefined), the Potency was 2.51 µM (active).

For `Cc1cc(NC(=O)C(C)SCC(=O)Nc2ccccc2N2CCCCC2)no1` (centres undefined), the Potency result was “inactive”.

With `Cc1cccc2nc(CSc3nc4[nH]ncc4c(=O)n3-c3cccc(Cl)c3)cc(=O)n12`, the Potency was 7.31 µM (active).

Turning to `COc1ccc(C)cc1NC(=S)N1CCOCC1`, the Potency result is “inactive”.

Consider `CCc1ccccc1NC(=S)N(CCN1CCCCCC1)Cc1ccco1`, for which the Potency result was “inactive”.

For the molecule `O=C(NCCc1ccccc1)c1c[nH]c2ccc(F)cc2c1=O`, the Potency entry was “inactive”.

For the molecule `COc1cc(/C=N/Nc2nc3ccccc3s2)ccc1O`, the Potency is 10 µM (active).

`O=C(NC1CCCC1)C(c1ccco1)N(C(=O)c1ccco1)c1ccc(F)cc1` (centres undefined): the Potency result is “inactive”.

With `COc1ccccc1C(=O)c1ccccc1C(=O)c1ccccc1`, the Potency result is “inactive”.

For the molecule `COC(=O)Cc1ccc(NC(=S)NCc2ccccc2)cc1`, the Potency entry is “inactive”.

On to `CCNC(=O)CCc1nc(-c2ccc(C)cc2)no1`, for which the Potency entry was “inactive”.

Take `COc1ccc(Cc2nnc(N/N=C/c3ccccc3O)[nH]c2=O)cc1OC`: the Potency was 3.66 µM (active).

Consider `CCOC(=O)CSC1=c2ccccc2=NC1c1cccs1` (centres undefined), for which the Potency entry is “inactive”.

Consider `CCOC(=O)c1c(-c2cccc(C)c2)csc1NC(=O)c1c(-c2ccccc2)noc1C`, for which the Potency was 0.316 µM (active).

On to `O=C(O)c1ccc(Cn2c(=S)[nH]c3cc(Cl)ccc3c2=O)cc1`, for which the Potency entry was “inactive”.

Take `Cc1ccc2[nH]cc(CCNC(=O)c3ccc([N+](=O)[O-])cc3)c2c1`: the Potency entry was “inactive”.

For `O=C(COc1ccc(S(=O)(=O)N2CCOCC2)cc1Cl)N1CCOCC1`, the Potency entry was “inactive”.

Turning to `COc1ccccc1NC(=O)N1CCCC1C(=O)NCc1cccs1` (centres undefined), the Potency entry is “inactive”.

As to `COc1ccc(OC)c(NC(=O)COC(=O)Cc2ccsc2)c1`, the Potency result is “inactive”.

Turning to `COc1cc2c(cc1OC)CN(C(C)C(=O)Nc1cccc(S(=O)(=O)N3CCOCC3)c1)CC2` (centres undefined), the Potency entry is “inactive”.

Take `COc1cccc2sc(NNC(=O)c3nc4ccccc4s3)nc12`: the Potency result is “inactive”.

Regarding `CC(=O)c1c(OCC(=O)N(C)C2CCCCC2)ccc2c(C)cc(=O)oc12`, the Potency result was “inactive”.

Take `CCOc1ccc(S(=O)(=O)N2CCN(C(=S)NCC3CCCO3)CC2)cc1` (centres undefined): the Potency entry is “inactive”.

Take `O=C(CSc1nc2[nH]ncc2c(=O)n1-c1ccccc1)N1CCCc2ccccc21`: the Potency entry was “inactive”.

Take `COc1ccc(CNC(=O)c2cc3c(=O)[nH]c4ccc(C)cc4c3s2)c(OC)c1`: the Potency entry was “inactive”.

As to `CC1CCCCC1NC(=O)/C(C#N)=C/C=C/c1ccccc1[N+](=O)[O-]` (centres undefined), the Potency was 2.82 µM (active).

Take `CCCOc1ccc(Cn2ccnc2)cc1[N+](=O)[O-]`: the Potency result was “inactive”.

As to `Cc1cc([N+](=O)[O-])c(=O)[nH]c1C`, the Potency entry was “inactive”.

For the molecule `CC(=O)c1c(O)c(C)c(O)c(Cc2c(O)c3c(c(C(=O)/C=C\c4ccccc4)c2O)OC(C)(C)C=C3)c1O`, the Potency is 3.16 µM (active).

Turning to `CC(C)c1ccc2c(c1)c(SC(C)(C)C)c(CC(C)(C)C(=O)O)n2Cc1ccc(Cl)cc1`, the Potency is 11.2 µM (active) and 6.51 µM (active).

With `CC1CN(CCOc2ccccc2[N+](=O)[O-])CC(C)O1` (centres undefined), the Potency result was “inactive”.

Consider `COCCNC(=O)COc1ccc(N(C)S(=O)(=O)c2ccc3ccccc3c2)cc1`, for which the Potency result is “inactive”.

On to `COCCCNC(=O)[C@@H](C#N)c1nc2ccccc2nc1N1CCN(Cc2ccccc2)CC1`, for which the Potency result was “inactive”.

Regarding `COc1ccc(C(=O)O)cc1S(=O)(=O)NC1CCN(Cc2ccccc2)CC1`, the Potency entry is “inactive”.

Turning to `CCOc1ccc(NC(=O)C(C)N2C(=O)c3ccccc3C2=O)cc1` (centres undefined), the Potency entry is “inactive”.

For `CCCCC(=O)Nc1ccccc1N1CCN(c2ccc(F)cc2)CC1`, the Potency was 11.2 µM (active).

Consider `COc1ccc(C)cc1NC(=O)CSc1nnc2ccc(-c3ccccn3)nn12`, for which the Potency result is “inactive”.

`COc1cccc(/C(C)=N/Nc2ncc(Cl)cc2Cl)c1`: the Potency entry is “inactive”.

On to `Cc1ccc(NNC(=O)c2c(F)cccc2Cl)cc1Cl`, for which the Potency result was “inactive”.

Turning to `Cc1cc(S(=O)(=O)N2CCOCC2)ccc1OCC(=O)N1CCOCC1`, the Potency entry was “inactive”.

For the molecule `Cn1ncc2c(Nc3cccc4ccccc34)ncnc21`, the Potency result was “inactive”.

For the molecule `N/C(=N\OC(=O)Nc1ccc(Cl)c(Cl)c1)c1ncc(C(F)(F)F)cc1Cl`, the Potency result was “inactive”.

For the molecule `CCOc1ccc(CC(=O)NCCS(=O)(=O)N2CCN(c3ccccc3)CC2)cc1`, the Potency result is “inactive”.

As to `CCOC(=O)c1ccc(N2C(=O)c3n[nH]c(C)c3C2c2ccc(O)c(OC)c2)cc1` (centres undefined), the Potency result is “inactive”.

For `C#CCOc1ccc(/C=C2/C(=O)NN(c3ccccc3)C2=O)cc1OC`, the Potency entry was “inactive”.

For the molecule `CCOc1ccc(C(O)Cc2nc3ccccc3n2C)cc1` (centres undefined), the Potency result was “inactive”.

As to `CC[C@]1(O)C(=O)OCc2c1cc1n(c2=O)Cc2cc3ccccc3nc2-1`, the Potency was 0.0251 µM (active).

With `O=C(Nc1ccc(S(=O)(=O)Nc2ccccn2)cc1)c1ccccc1`, the Potency entry was “inactive”.

As for `CC[C@]12c3[nH]c4ccc(Cl)cc4c3CCN1C(=O)[C@@H](CC(=O)NCCCOC)C[C@@H]2C(=O)N1CCN(C(=O)c2ccco2)CC1`, the Potency result is “inactive”.

On to `CCCc1nnc(NC(=O)CCC(=O)N2CCN(S(=O)(=O)c3ccc(OC)cc3)CC2)s1`, for which the Potency entry was “inactive”.

`CCOC(=O)c1cn(CC(=O)Nc2ccc(C(C)C)cc2)nn1`: the Potency result is “inactive”.

For `Cc1ccc2[nH]cc(CCCN3C(=O)c4ccccc4C3=O)c2c1`, the Potency is 16.4 µM (active).

As for `CCS(=O)(=O)Nc1ccc(C2=NN(C(C)=O)C(c3cccs3)C2)cc1` (centres undefined), the Potency entry was “inactive”.

Consider `CCc1ccccc1N(CC(=O)NCC1CCCO1)C(=O)CCC(=O)Nc1nccs1` (centres undefined), for which the Potency result is “inactive”.

Regarding `O=C(NN=CC=Cc1ccccc1)C(O)C(O)C(=O)NN=CC=Cc1ccccc1` (centres undefined), the Potency result is “inactive”.

On to `CC(C)CC(=O)Nc1ccc(Cc2ccncc2)cc1`, for which the Potency entry is “inactive”.

As to `Cc1oc2ccc(O)c(CN3CCCCC3)c2c1C(=O)Nc1cccc(C(F)(F)F)c1`, the Potency was 10 µM (active).

With `O=C(/C=C/c1ccc(F)cc1)NCCNC(=O)/C=C/c1ccc(F)cc1`, the Potency result was “inactive”.
